Measured values: PubChem BioAssay (NCI)
Where “and” joins values, the source holds several entries; their conditions need not be identical. Equal entries are not always repeated. Compounds without any hit were thinned out: in the full panel of roughly 83,000, 20% have a hit.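 A percent growth of 40 corresponds to 60% growth inhibition; 0 means no net growth; -100 means all cells died. Active threshold: below 10.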 Calls of active or inactive are those of the source.

Each compound was assayed on SNB-75 CNS (assay: NCI-60 one-dose screen, 48 h (100 = growth as untreated, 0 = no growth, -100 = all killed)). Conditions: 10 µM.
Protocol: Growth inhibition of the SNB-75 human tumor cell line is measured as a screen for anti-cancer activity. Cells are grown in 96 well plates and exposed to the test compound for 48 hours. Compounds are tested at a single concentration, which is 10^-5 M for most compounds. The reported endpoint is percent growth (GI% or GIPRCNT), where numbers from 0 - 100% represent growth inhibition, and numbers from -100% - 0 represent cell death. For example, a value of 40 represents 60% growth inhibition. A value of 0 means no net growth occurred over the course of the experiment. A value of -40 indicates 40% of cells at the beginning of the experiment died by the end of the experiment. A value of -100 means all cells are dead at the end of the experiment.
NCI-60 Human Tumor Cell Lines Screen was performed using the standard one-dose NCI protocol, which is described in more detail at https://dtp.cancer.gov/discovery_development/nci-60/default.htm.
Compounds with GIPRCNT values below 10 were considered active. Activity score was based on GIPRCNT using the following formula: […]
Score is 0 for GIPRCNT values of 100 or above, 50 for GIPRCNT values of 0, and 100 for GIPRCNT values of -100.

Compound	growth
Cc1[nH]c(-c2nc3ccccc3[nH]2)c(C)c1C(=O)NC(C)C1CCCCC1 (stereo not given)	79.6% (inactive)
O=C(O)c1sccc1O	84.6% (inactive)

Same assay, conditions: 10 µM unless noted

Compound	growth
COc1ccc(-c2ncnc3c2ncn3C/C=C/CCl)cc1	128% (inactive) and 105% (inactive)
Cc1ccc(S(=O)(=O)Nc2ccc3cc([N+](=O)[O-])ccc3c2[N+](=O)[O-])cc1	80% (inactive) and 106% (inactive)
CCOC(=O)c1c(C)oc(C)c(C(=O)OCC)c1=O	96.5% (inactive) and 99.5% (inactive)
O=C(Oc1cccc(OC(=O)c2ccccc2)c1)c1ccccc1	97.1% (inactive) and 79.6% (inactive)
CCN(CC)CCCC(CNc1ccnc2cc(Cl)ccc12)c1ccc(Cl)cc1 (stereo not given)	-76.2% (active) and -39.9% (active)
CC(CN=Cc1ccccc1O)N=Cc1ccccc1O (stereo not given)	104% (inactive) and 82.4% (inactive)
CC(=O)Nc1ccc(O)cc1	99.8% (inactive) and 91.8% (inactive) and 104% (inactive)
Oc1c(Cl)cc(Cl)cc1Sc1cc(Cl)cc(Cl)c1O	97.2% (inactive) and 55.2% (inactive) and 100% (inactive)
Nc1ccc2[nH]c(-c3ccccc3)cc(=O)c2c1	82.4% (inactive)
OCCN1CCN(CCCN2c3ccccc3Sc3ccc(Cl)cc32)CC1	59.8% (inactive) and 45.6% (inactive)
COC(=O)/C=C/c1cc(O)c2c(c1)C(C(=O)OC)C(c1ccc(O)c(O)c1)O2 (stereo not given)	52.9% (inactive) and 37.5% (inactive)
Oc1ccccc1C=NCC1CCC(CN=Cc2ccccc2O)CC1 (stereo not given)	101% (inactive)
Nc1ccccc1Nc1ccccc1	106% (inactive) and 90.7% (inactive)
CCOC(=O)c1sc(N)nc1-c1ccccc1	94.7% (inactive)
O=CC(O)C(O)C(O)CO (stereo not given)	104% (inactive) and 97.8% (inactive)
C[N+](C)(C)CN1C(=O)c2ccccc2C1=O	77.5% (inactive)
Cn1c(SSc2ccc(-c3cccnc3)n2C)ccc1-c1cccnc1	89.4% (inactive) and 97.7% (inactive)
Nc1ccc2ccc(N)cc2c1	91.3% (inactive)

Compound	growth
CCCCCn1sc(=O)n(Cc2ccc(CNC(=O)C(C)c3ccc(CC(C)C)cc3)cc2)c1=O (stereo not given)	94.3% (inactive) and -20.9% (active)
O=C(N/N=C/c1ccc2c(c1)OCO2)c1ccncc1	77.9% (inactive) and 98.4% (inactive)
COC(=O)[C@H]1CCCN1C(=O)C1CCCN1C(=O)[C@@H](Cc1ccccc1)NC(=S)Nc1cc(C(F)(F)F)cc(C(F)(F)F)c1 (stereo not given in full)	85.4% (inactive) and 73.3% (inactive)
N#CC(C#N)=C/C=C/c1cccc([N+](=O)[O-])c1	68.2% (inactive) and 11.3% (inactive)
c1ccc2c(CC3=NCCN3)cccc2c1	92.9% (inactive) and 105% (inactive)
COc1ccccc1/C=N\N=C(N/N=C/c1ccccc1OC)N/N=C/c1ccccc1OC	86.7% (inactive) and 71.1% (inactive)
O=[N+]([O-])c1ccccc1/C=N\Nc1ccccc1	71.4% (inactive) and 96% (inactive)
CC(=O)Nc1cccc2c1CCCC2	85.4% (inactive) and 101% (inactive)
N/C(=N\N=C\c1ccc2c(c1)OCO2)N/N=C\c1ccc2c(c1)OCO2	113% (inactive) and 135% (inactive)
C/C(=N\NC(=O)c1ccncc1)c1ccccc1O	89.5% (inactive) and 50.9% (inactive)
Cc1ccc(S(=O)(=O)NCN2C(=O)c3ccccc3C2=O)cc1	96.9% (inactive)
COc1ccccc1NC(=O)OCC#CCOC(=O)Nc1ccccc1OC	92.9% (inactive) and 84.7% (inactive)
Oc1ccccc1/C=N\NC(=S)N/N=C/c1ccccc1O	77% (inactive) and 90.1% (inactive)
Nc1ccc(N=Nc2ccc(S(=O)(=O)O)cc2)cc1S(=O)(=O)O	106% (inactive) and 81.6% (inactive)
COc1c(/C(C)=N/N=c2sc(C(C)=O)nn2-c2ccc(Cl)cc2)c(Oc2ccccc2)c(OC)c2occc12	80.6% (inactive) and 90.1% (inactive)
CN1CCN(Cc2occc(=O)c2O)CCN(C)CCN(Cc2occc(=O)c2O)CC1	100% (inactive)
CO/N=C/C=C\C(=O)N/C=C/C[C@H]1/C=C/[C@H](O)/C=C\C=C\c2cccc(O)c2C(=O)O1	25.2% (inactive) and -14.6% (active)
CN(Cc1ccccc1)Cc1ccccc1	87.4% (inactive)

Same assay, conditions: 100 µM

Compound	growth
Cc1[nH]c(-c2nc3ccccc3[nH]2)c(C)c1C(=O)NC(C)C1CCCCC1 (stereo not given)	-98.9% (active)
O=C(O)c1sccc1O	28.5% (inactive)
